Compound activity deposited in PubChem BioAssay by Broad Institute.
SIRT5 inh – inhibitors of human sirtuin-5 desuccinylase | Purified SirT5, succinyl-peptide AMC, trypsin-coupled fluorescence | inhibition, % at 15 µM | hit rate 1.1% among 330,000; in the data active = inhibition above about 15%
Target sequence (Q9NXA8 whole entry, looked up): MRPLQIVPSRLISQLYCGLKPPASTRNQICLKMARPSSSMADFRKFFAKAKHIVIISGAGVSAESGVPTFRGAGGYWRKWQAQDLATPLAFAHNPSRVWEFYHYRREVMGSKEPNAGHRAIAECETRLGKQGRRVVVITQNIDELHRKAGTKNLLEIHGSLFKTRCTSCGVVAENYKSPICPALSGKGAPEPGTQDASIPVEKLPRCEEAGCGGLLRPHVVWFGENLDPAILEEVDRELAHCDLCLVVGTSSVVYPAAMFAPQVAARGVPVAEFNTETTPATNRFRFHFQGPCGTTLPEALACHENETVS
PfHsp90 yeast 2 – growth inhibition of yeast expressing Plasmodium Hsp90 | AID 504621 | hit rate 0.32% among 310,000 | S. cerevisiae expressing PfHsp90, BacTiter-Glo ATP, 48 h; yeast lacking PDR1 and PDR3 efflux regulators | inhibition, % at 9.4 µM;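 active = every replicate shows inhibition above about 80%, whatever the replicate mean, limit read from the data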;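 note: 0% = DMSO neutral controls and 100% = 20 µM radicicol positive controls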
NSD2 inh – NSD2 (human) methyltransferase inhibition. NSD2 peptide methylation, AlphaScreen, 120 min. inhibition, % at 12.5 µM. hit rate 0.54% among 310,000. AID 743445; in the data active = inhibition above about 50%
Casp6 inh – caspase-6 (human) enzyme inhibition. AID 686996. hit rate 0.53% among 350,000. inhibition, % at 12.5 µM. P55212. purified caspase-6, Z-VEID-R110 cleavage fluorescence;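 active = mean inhibition across replicates at least about 35%, with every replicate also reaching that limit, limit read from the data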;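 note: 0% = median of neutral control wells and 100% = no fluorescence left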
Target sequence (P55212 24-179 limits assumed): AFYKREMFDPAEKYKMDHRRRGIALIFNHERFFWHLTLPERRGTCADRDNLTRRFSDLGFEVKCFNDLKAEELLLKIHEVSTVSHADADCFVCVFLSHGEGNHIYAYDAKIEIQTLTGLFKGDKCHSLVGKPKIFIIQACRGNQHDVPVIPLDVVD
Target sequence (P55212 194-293 limits assumed): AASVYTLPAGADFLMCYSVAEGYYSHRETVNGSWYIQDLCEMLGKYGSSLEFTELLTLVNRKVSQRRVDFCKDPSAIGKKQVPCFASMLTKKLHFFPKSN
ARNT TACC3 PPI – disrupts binding between human ARNT and TACC3 | Q9Y6A5 | AlphaScreen His-ARNT PAS-B/GST-TACC3 binding, luminescence; TACC3 fragment carries E629A point mutation | inhibition, % at 9.99 µM | hit rate 0.66% among 390,000;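 active = mean inhibition of replicates at least 50% and at least half of replicates each reaching 50%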;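 note: 0% = complete ARNT plus TACC3 wells and 100% = ARNT alone without TACC3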
* marks the source's active call; other numbers are inactive results; x = no result shown; ! = not confirmed by another sample. A selection: hits, their analogues and other compounds. The true share with any hit is near 2.1%.

SMILES | SIRT5 inh | PfHsp90 yeast 2 | NSD2 inh | Casp6 inh | ARNT TACC3 PPI
C[C@H](CO)N1C[C@H](C)[C@@H](CN(C)Cc2ccccc2)Oc2cc(C#C[C@@H](C)O)ccc2S1(=O)=O | 6.9 | x | x | 1.8 | 4.9
CC1=C(C(=O)N2CCOCC2)CC(CC(=O)NC2CC2)C(=O)N1CCC1=CCCCC1 (centres undefined) | 17.3* | x | x | 0.1 | x
COc1ccc(/C=C(\NC(=O)c2ccc(C)cc2)C(=O)NCCCn2ccnc2)cc1OC | -1.9 | -9.8 | -8.1 | -44.0 | 54.2*
O=C(CN1CCOCC1)N[C@@H]1CC[C@H](CCNC(=O)C2CCCCC2)O[C@H]1CO | 15.4* | x | x | -1.3 | -31.3
Oc1ccc(C2=NN(c3ccccc3)C(c3ccc(F)cc3)C2)cc1 (centres undefined) | -4.2 | 119.7* | -5.4 | -0.9 | -13.2
O=C(Nc1ccccc1F)c1cc2c(s1)-c1ccccc1S(=O)(=O)C2 | 24.0* | 40.3 | -1.0 | -0.7 | 1.1
COc1ccc(CN(C)C[C@@H]2Oc3c(NC(=O)CCCCCC(=O)Nc4ccccc4N)cccc3C(=O)N([C@@H](C)CO)C[C@H]2C)cc1 | 2.4 | x | x | -3.8 | x
CCCCCC(=O)Nc1cccc(C2=NOC3(C2)C[C@H](C(N)=O)N(C(=O)c2ccccc2)C3)c1 (some centres undefined) | x | 18.9 | x | x | x
O=C(O)CCCN1C(=O)/C(=C\c2ccco2)SC1=S | 7.1 | -18.1 | 100.6* | 32.0 | 2.8
O=C(C1CCOCC1)N1CC(=O)N2[C@H](CO)[C@@H](c3ccc(C#CCc4ccccc4)cc3)[C@H]2C1 | 16.5* | x | x | 0.8 | x
S=c1[nH]nc(-c2ccccn2)n1/N=C/c1ccc(Cl)cc1 | 3.4 | -9.3 | -2.7 | 1.1 | 76.9*
Cc1cccc(N2C(=O)/C(=C\c3ccc(OC(F)F)cc3)c3ccccc3C2=O)c1 | x | 97.3* | -0.6 | x | 23.4
Cc1ccc(-c2csc(NC(=O)/C=C/c3ccco3)c2C(=O)O)cc1 | 6.9 | 28.3 | 4.0 | 75.4* | -5.3
COc1ccc2c(C)cc(SCC(=O)Nc3nsc(-c4ccc(C)cc4)n3)nc2c1 | x | 34.4 | x | 49.3* | 24.4
CN(C)CCNS(=O)(=O)c1ccc2c3c(cccc13)C(=O)N2 | -21.8 | 8.0 | 4.4 | -3.5 | -4.0
O=C1CC(N2CCC(c3nc4ccccc4[nH]3)CC2)C(=O)N1c1ccccc1F (centres undefined) | 18.3* | 11.0 | -1.8 | -1.3 | 7.0
CN(C)C(=O)c1ccc(-c2ccc([C@H]3[C@H](CO)N4C(=O)CN(C(=O)C5CCC5)C[C@@H]34)cc2)cc1 | -2.8 | x | x | 2.0 | x
Cc1ccc(NC(=O)C2C3C=CC4(O3)C2C(=O)N(CCCN2CCCC(C)C2)C4C(=O)NC2CCCCC2)cc1 (centres undefined) | 17.4* | -3.6 | 0.6 | -6.9 | -3.3
O=C(O)CC1S/C(=N/N=C/c2ccccn2)NC1=O (centres undefined) | 3.0 | 25.4 | 1.3 | -2.4 | 71.0*
O=C(C[C@@H]1C=C[C@@H](NS(=O)(=O)c2ccccc2F)[C@@H](CO)O1)NCCCN1CCOCC1 | -0.1 | x | x | 0.3 | -0.7
COc1ccc(CN(C(=O)c2ccco2)c2ccc(C)c(C)c2)cc1 | 112.0* | 24.4 | -0.8 | 4.3 | 5.5
O=C(N/N=C/c1cccc([N+](=O)[O-])c1)C1COc2ccccc2O1 (centres undefined) | 5.0 | -13.0 | 2.1 | 2.0 | 4.7
Cc1ccccc1S(=O)(=O)N1CCCCN2[C@H](CO)[C@H](c3ccc(-c4cccc(F)c4)cc3)[C@H]2C1 | 11.9 | x | x | -1.4 | 16.8
C/C(=N\NC(=O)c1c[nH]c2ccccc12)c1ccccn1 | 4.9 | 37.2 | -19.8 | 8.2 | 76.7*
Fc1cccc(F)c1-c1nc(-c2ccncc2)no1 | 20.1* | -12.1 | -2.7 | x | -7.8
SMILES | SIRT5 inh | PfHsp90 yeast 2 | NSD2 inh | Casp6 inh | ARNT TACC3 PPI
CCN=c1scc(-c2ccccc2)n1/N=C/c1ccccn1 | x | 2.6 | x | x | 60.9*
O=C(C[C@@H]1C[C@H]2c3cc(NC(=O)NC4CCCC4)ccc3O[C@H]2[C@@H](CO)O1)NCc1ccncc1 | -0.7 | x | x | 2.9 | 2.4
O=c1c2ccccc2nc(/C=C/c2cccnc2)n1Cc1ccccc1 | -1.6 | 15.9 | -1.6 | 46.5* | -8.9
Cc1ccc(/C=C/C(=O)c2ccccc(=O)c2O)c(C)c1 | x | 105.7* | 48.1 | 39.2* | -7.6
C/C=C(\C)C(=O)Nc1cccc(C2=NOC3(C2)C[C@@H](C(N)=O)N(C(=O)/C(C)=C/C)C3)c1 (some centres undefined) | x | 10.7 | x | 3.6 | -0.1
C(=N\Nc1nc2ccccc2[nH]1)/C1CCCCC1 | -3.0 | -35.9 | 0.6 | 2.2 | 45.9*
CCCN(C[C@H]1[C@H](c2ccccc2)[C@@H](CO)N1C(C)=O)C(=O)NC(C)C | 33.4*! | x | x | 2.0 | -7.3
CC(C)(C)OC(=O)N(CCc1ccccc1)Cc1ccc(OCc2cccc(NC(=O)C3CCC3)c2)cc1 | x | -8.1 | x | 2.0 | -1.4
CCC(=O)N1CC2(C1)[C@H](c1ccccc1)[C@H](CO)N2C(=O)NC(C)C | -4.5 | x | x | 0.5 | x
O=C(O)c1cccc2c1-c1ccc(Cl)cc1C2=O | -2.5 | -40.2 | -0.8 | -1.1 | 1.3
Cc1noc(C)c1NC(=O)N[C@@H]1C=C[C@H](CC(=O)Nc2ccccc2)O[C@H]1CO | -4.3 | x | x | -2.1 | 7.6
O=Cc1ccc(O)cc1O | x | -5.7 | x | -1.9 | -6.4
CCCCn1c(N)c(N(CC(C)C)C(=O)CC(NC(=O)c2ccccc2)c2ccccc2)c(=O)[nH]c1=O (centres undefined) | -1.6 | 4.9 | -2.9 | 64.7* | -1.4
O=C(Nc1ccc2c(c1)[C@H]1C[C@@H](CC(=O)N3CCOCC3)O[C@H](CO)[C@H]1O2)c1ccc2c(c1)OCO2 | x | x | x | x | -3.0
CN1C[C@@H]2[C@H](c3ccccc31)[C@@H](CO)N2C(=O)C1CCCC1 | x | x | x | x | -4.7
O=C(N/N=C\c1cccc([N+](=O)[O-])c1O)C1COc2ccccc2O1 (centres undefined) | x | 3.7 | 2.4 | x | 62.9*
COC(=O)[C@]12CCCCC=C1N(Cc1ccccc1)C(=O)[C@H](CC(=O)NCCCCc1ccccc1)C2 | 17.2* | x | x | 0.4 | x
S=C(NCCCn1ccnc1)Nc1cccc(Cl)c1 | -16.9 | x | -0.4 | -11.9 | 41.6*
C/C=C/c1ccc2c(c1)O[C@@H](CN(C)S(=O)(=O)c1ccc(C)cc1)[C@@H](C)CN([C@H](C)CO)S2(=O)=O | 1.8 | x | x | -2.0 | 4.7
CSc1nc(NCCCN(C)C)c2c3c(sc2n1)CN(C)CC3 | -13.7 | x | 6.1 | -29.6 | x
Clc1ccc2c(NCCNC3CCCCC3)ccnc2c1 | -8.1 | 10.6 | x | -24.1 | 4.3
Fc1ccccc1-c1nc(NC2CCCC2)c2ccccc2n1 | -3.6 | -27.9 | 19.2 | 0.1 | -9.9
Cc1ccccc1NC(=O)COC(=O)CCC(=O)c1cccs1 | 15.4* | -0.5 | -2.4 | 0.0 | -5.4
Cc1ccc2nc(N3C(=O)C(O)=C(C(=O)c4ccco4)C3c3cccs3)sc2c1 (centres undefined) | x | x | 1.8 | x | -1.5
Cc1ccc([C@@H]2CC=C(C(=O)O)[C@H](c3ccc(C(C)(C)C)cc3)N2S(=O)(=O)c2ccc(C)cc2)cc1 | 7.2 | -65.8 | x | 46.1* | x
O=C(CSc1ccc(F)cc1)Nc1nnc(-c2ccco2)o1 | 3.9 | 1.0 | -0.2 | 6.4 | 48.6*
